# Assay outcomes: PubChem BioAssay, National Center for Advancing Translational Sciences (NCATS)
# SARS PLP yeast – blocks SARS-CoV papain-like protease in a yeast assay; S. cerevisiae expressing SARS-CoV PLpro, growth rescue; Potency, µM (top dose mostly 32.9 µM), without a hit: at the top dose activity, positive = growth rescue, hits mostly activators; hit rate 0.19% among 330,000; AID 485353; calls by dose curve; note: 0% is about no effect; nearly all actives have a fitted effect of over 55% in size
# Sm TGR block – S. mansoni TGR enzyme inhibition. Q962Y6. hit rate 3% among 360,000. Potency, µM (top dose mostly 114 µM), for inactives: top-dose activity change, negative = inhibition, actives largely listed as inhibitors. purified TGR, DTNB reduction, TNB absorbance 405 nm; active = well fitted inhibition curve with a large enough effect; inconclusive = small, poorly fitted or top-dose-only effect; inactive = no such curve, though single readings can be large or run the other way; note: % is set by controls: 0 for no effect and ±100 for the full control effect; nearly all actives have a fitted effect of over 60% in size
#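 Kinetic colorimetric format: TGR-catalysed, NADPH-driven DTNB reduction monitored via TNB absorbance. Enzyme dispensed at 20 nM; compound exposure 15 min at room temperature before reaction start.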
# Active calls of the source: *; ? = inconclusive; / = no result given. Most compounds without a hit are left out; they make up all but 3% or so of the library. Potency is the fitted concentration of half-maximal effect.
SMILES,SARS PLP yeast,Sm TGR block
C/C(=N\N=C(/N)SC1CC(=O)N(c2ccccc2)C1=O)c1cccs1 (stereo not drawn),0%,5%
CCN1CCOC(=O)C1CC(=O)Nc1ccc(C)c(Cl)c1 (stereo not drawn),/,11µM*
Cc1cc(C)cc(NC(=O)CSc2nc(=O)[nH]c3c2CCC3)c1,/,7%
COc1cc(C(=O)CCN2CCC(c3ccccc3)C2)cc(OC)c1OC (stereo not drawn),-23%,0.28µM*
Cc1ccccc1CSc1nc2ccsc2c(=O)n1CCC(C)C,/,1%
Cc1ccc(-c2csc3nc(C)n(N)c(=O)c23)o1,9%,?
COc1ccc(Cc2nnc(SCC(=O)NCc3ccco3)o2)cc1,-3%,50µM*
Cc1ccc(C(C(=O)NC2CCCCC2)N(C)Cc2ccccc2)cc1 (stereo not drawn),/,-1%
COc1ccc(OC)c(CNC(=O)CN2N=C(c3ccc(Cl)cc3)CCC2=O)c1,/,8%
O=C1/C(=C/C=C/c2ccco2)SC(=S)N1NS(=O)(=O)c1ccccc1,2%,1.8µM*
Cc1ccc(C)c(NC(=O)c2ccccc2O)c1,-29%,7%
O=c1[nH][nH]c(C(F)(F)F)c1C=Nc1ccccc1Cl,-8%,0%
CCOc1c(Br)cc(C2C=C(C(=O)O)Nc3ncnn32)cc1OC (stereo not drawn),/,7%
O=c1ccc(=O)n(-c2ccccc2)[nH]1,5%,5µM*
N#CC1=C(N)N(c2ccc(Br)cc2)C2=C(C(=O)CCC2)C1c1cccnc1 (stereo not drawn),2%,40µM*
O=C(c1ccco1)N1CCN(CC(O)COc2ccc(Br)cc2)CC1 (stereo not drawn),1%,45µM*
Cc1ccc(C)c(N2CCN(CCCNC(=O)c3ccc4nc(CCc5ccccc5)oc4c3)CC2)c1,/,0%
CCOC(=O)c1ccc2c(c1)N(Cc1ccc(F)cc1Cl)C(=O)c1ccccc1S2(=O)=O,/,-10%
Cc1ccc(-n2nc(C)c3c(C(=O)Nc4ccc(Br)c(C)c4)cc(C)nc32)cc1,/,5%
O=C(Oc1ccccc1F)c1nc(SCc2ccccc2F)ncc1Cl,/,-3%
CCCNC(=O)c1cnc2c(-c3ccc(OCC)c(OCC)c3)c(C)nn2c1-c1ccccc1,/,-6%
Fc1cccc2sc(Nc3nnc(-c4ccco4)o3)nc12,-33%,40µM*
CCOC(=O)C(=O)NCC(c1cccs1)S(=O)(=O)c1ccc(C)cc1 (stereo not drawn),-4%,-24%
CCN(Cc1ccccc1)C(=O)Cn1c(=O)cc(C)c2c(C)nn(-c3cccc(F)c3)c21,/,2%
O=C(CC(c1ccco1)S(=O)(=O)c1ccccc1)c1ccc(F)cc1 (stereo not drawn),-22%,1.6µM*
SMILES,SARS PLP yeast,Sm TGR block
Cc1nc2ccccc2c(=O)n1-c1cccc(NC(=O)c2cccs2)c1,-1%,4%
Cc1cc(Cl)ccc1NC(=O)c1cc(S(=O)(=O)N2CCOCC2)cn1C,/,4%
Cc1c(NC(=O)c2c(N)sc3c2CCCC3)c(=O)n(-c2ccccc2)n1C,1%,22µM*
Cc1cn(C)c(CC(=O)N2CCN(c3ccccc3F)CC2)c1C(=O)O,/,-1%
Cc1nc2ccc(S(=O)(=O)NCC(=O)N3CCc4ccccc43)cc2s1,0%,56µM*
O=C(O)/C=C/S(=O)(=O)c1ccc2ccccc2c1,-5%,0.89µM*
CC1=CN2C(=N)/C(=C/c3ccco3)C(=O)N=C2S1,-23%,-17%
COc1ccc(C(=O)Nc2ccccc2-c2nc3ccccc3s2)c(OC)c1,/,2%
Cc1ccc(S(=O)(=O)Cn2nnnc2C(C(C)C)N2CCc3ccccc3C2)cc1 (stereo not drawn),-3%,28µM*
CCOc1ccc(NS(=O)(=O)c2ccc(-c3cc(C)no3)s2)cc1,/,-2%
COc1cccc(CNC(=O)CCn2c(=O)c3cccn3c3cccnc32)c1OC,/,4%
COc1ccccc1N1CCN(c2c(CN3CCCC3)c(=O)oc3ccccc23)CC1,/,-3%
CCCN1Cc2cccc(C(=O)Nc3ccccc3F)c2C1=O,/,2%
O=C(Cc1ccccc1)Nc1ccc(N2CCCC2)cc1,2%,?
Nc1cc(N)nc(SCC(=O)NCc2ccco2)n1,3%,-4%
C=C1C(=O)[C@@]23[C@H](O)C[C@@H]4C(C)(C)CC[C@H](O)[C@]4(C)[C@@H]2C[C@H](O)[C@@H]1[C@H]3O,4%,10µM*
COc1cccc(-n2ccnc2SCC(=O)Nc2nc3ccc(C)cc3s2)c1,/,-1%
O=c1[nH]c(=S)n(-c2ccccc2F)c(O)c1C=NCc1ccco1,2%,-21%
C=CCNC(=S)Nc1ccc2nc(C)c(C)nc2c1,5%,40µM*
COc1ccc(N2C(=O)CC(Sc3ccccc3C(=O)O)C2=O)c([N+](=O)[O-])c1 (stereo not drawn),-5%,11µM*
Cc1ccc2c(c1)C(=O)C(=O)N2Cc1ccccc1,2%,/
FC(F)(F)c1cnc(NNC(=S)Nc2cccnc2)c(Cl)c1,-1%,-9%
Cc1ccc(Nc2nc(N)nc(CCl)n2)c(C)c1,1%,32µM*
COc1ccc(CNC(=O)CCS(=O)(=O)c2cccc3nonc23)cc1,2%,13µM*
Cc1cc(C)cc(OCC(=O)N2N=C(c3cccnc3)CC2(O)C(F)(F)F)c1 (stereo not drawn),-28%,2%
SMILES,SARS PLP yeast,Sm TGR block
Cc1ccccc1CNC(=O)C1=Cc2ccccc2OC1,/,-4%
O=C1CC(c2ccco2)Cc2nc(N3CCc4ccccc4C3)ncc21 (stereo not drawn),-11%,32µM*
Cc1c(CCOC(=O)C23CC4CC(CC(C4)C2)C3)sc[n+]1CC#N,-1%,4.5µM*
CCOC(=O)c1cc(S(=O)(=O)N2CCN(c3ccc(C(C)=O)cc3)CC2)[nH]n1,/,-1%
CCCCn1c(SCC(=O)Nc2cccc(OC)c2)nc2ccsc2c1=O,/,-3%
O=C(O)c1ccccc1NC(=O)C1CCCO1 (stereo not drawn),/,5%
Cc1ccc(S(=O)(=O)Nc2cc(C(C)C)c(O)cc2C)cc1,1%,1%
CC(=O)c1ccc(S(=O)(=O)Nc2ccc(C(=O)NCC(c3cccs3)N3CCOCC3)cc2)cc1 (stereo not drawn),/,14µM*
Cc1c(C(Nc2ccccn2)c2ccc(Cl)cc2)c(=O)n(-c2ccccc2)n1C (stereo not drawn),/,-21%
O=C(Oc1cccc2ccccc12)c1ccco1,-2%,0%
CCCN1CCC(=O)N([C@H](CSc2ccc(OC)cc2)Cc2ccccc2)CC1,4%,20µM*
Cn1nc([N+](=O)[O-])c(C(C#N)c2nc3ccccc3n2C)c(Cl)c1=O (stereo not drawn),0%,32µM*
COc1ccc(N2CC(NC(=O)c3cccs3)CC2=O)cc1OC (stereo not drawn),/,8%
CCN1CCN(CC(=O)c2cc(Cl)ccc2Cl)CC1,-3%,18µM*
COc1cc(/C=N/NC(N)=S)ccc1OC(=O)c1ccc(C)cc1,17%,1%
Cn1c(SCC(=O)N/N=C/C=C/c2ccccc2[N+](=O)[O-])nc2ccccc21,11%,-11%
